Laboratory results taken from PubChem BioAssay (EPA / NIEHS).
Results filed as inconclusive are left out. More than one record can exist for a structure, and the calls need not agree. Activity calls are given as the source filed them. Rule for the calls: active = hit-call score of the fitted dose curve at least 0.9, where 1 is the maximum; inconclusive = response in the unintended direction; inactive = score below 0.9.

Assay: TOX21_p53_BLA_p5_viability: Viability Assessment in the Tox21 HCT-116 p53 Agonism Beta-lactamase Assay, Phase 5 (AID 2283600)
Procedure, shortened: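 Seeded cells (4000/well) settle 5 h before compound addition. Plates then incubate 16 h at 37C, receive FRET substrate for 2 h, and finally CellTiter-Glo, with luminescence measured after a 30 min room-temperature incubation.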

| SMILES | outcome | AC50 |
| --- | --- | --- |
| CC(C)(c1ccc(OCC2CO2)cc1)c1ccc(OCC2CO2)cc1 (centres undefined) | inactive |  |
| COP(=S)(OC)Oc1ccc(S(=O)(=O)N(C)C)cc1 | inactive |  |
| C=CC#N | inactive |  |
| O=C1C(Cl)=C(Cl)C(=O)c2ccccc21 | inactive | 57.7 µM (active) |
| C(=NC1CCCCC1)=NC1CCCCC1 | inactive |  |
| C[C@H]1CCCC(=O)CCC/C=C/c2cc(O)cc(O)c2C(=O)O1 | inactive |  |
| O=C/C=C/c1ccccc1 | inactive |  |
| CCNc1nc(NC(C)(C)C)nc(SC)n1 | inactive |  |
| COP(=O)(OC)OC | inactive |  |
| CC(C)C1CCC(Cc2ccc(Cl)cc2)C1(O)Cn1cncn1 (centres undefined) |  | 71.1 µM (active) |
| CCCCCCCCSC(=O)Oc1cc(Cl)nnc1-c1ccccc1 | inactive |  |
| CC(C)c1cccc(C(C)C)c1O | inactive |  |
| Nc1ccc(-c2ccc(N)c(Cl)c2)cc1Cl | inactive |  |
